According to PubChem BioAssay AID504558 (Broad Institute, 2011):
The whole screen tested about 350,000 compounds, of which about 2,400 (0.69%) were called active. Shown is part of a subset that was picked to be rich in actives. Unmarked numbers belong to inactive results. Cut-off read from the data, not from the text of the source: active = inhibition above about 41%; inconclusive = no clear call, values can overlap the other calls; inactive = below that.

experiment: blockers of LMP1-induced NF-kB reporter signal – cell-based, luminescence, single point, primary screen (AID 504558); conditions: LMP1-induced NF-kappaB luciferase reporter cells, at 12.5 µM, hits give high values;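 note: 0% = neutral control wells and 100% = reference inhibitor control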

| SMILES | inhibition |
| --- | --- |
| COc1ccc(-c2cc(C(=O)N/N=C/c3cccnc3)c3ccccc3n2)c(OC)c1 | 1.36% |
| COc1ccc(NC(=O)CN(C)C(=O)c2cc(C)oc2C)cc1 | -4.83% |
| Cc1nc(N)nc(SCc2ccc([N+](=O)[O-])cc2)c1N | 50.3% (active) |
| C/C(=N/Nc1nc(-c2ccccc2)c(CC(=O)O)s1)c1ccccc1 | -38.4% |
| CC(C)N=C1CCCC1C(=S)SSC(=S)C1CCCC1=NC(C)C (stereo not given) | 24.4% |
| COc1ccc(OC(C)C(=O)Nc2cccnc2)cc1 (stereo not given) | -0.732% |
| COc1ccc(OCC(=O)N2CCN(C(=O)c3cccs3)CC2)cc1 | -13.6% |
| Cc1cccc(-n2ncc3c(=O)[nH]c(SCC(=O)Nc4cc(C)on4)nc32)c1 | -3.93% |
| CSc1cc(C)[nH]c(=O)n1 | -0.805% |
| c1c2c(cc3sc(N4CCCCC4)nc13)OCCO2 | 58% (active) |
| NC(N)=Nc1nc(-c2ccccc2)c2cc(Cl)ccc2n1 | -32.8% |
| O=C(CSc1ncnc2sccc12)N1CCN(C(=O)c2cccs2)CC1 | 69.5% (active) |
| C=CCOc1ccccc1CNn1c(C)n[nH]c1=S | -1.28% |
| CC(C)=CCc1ccc(O)c(=O)cc1C(C)C | 52.9% (active) |
| CC1=C(C(=O)N(C)C)CC(CC(=O)NCCc2ccccn2)C(=O)N1CCC1=CCCCC1 (stereo not given) | 1.75% |
| O=C(Cc1ccccc1)N1N=C(c2ccncc2)CC1(O)C(F)(F)F (stereo not given) | 4.93% |
| CC(=NNC(=S)N1CCCCCC1)c1ccccn1 | 91.7% (active) |
| NC(=O)C1(Nc2ccccc2Cl)CCCC1 | -6.12% |
| Cc1cc(Nc2ccc(C)c(C)c2)n2ncnc2n1 | 8.05% |
| O=C(O)C1=C(C(=O)O)C2CCC1C2 | -22.4% |
| CC1(C)CN(Cc2cccnc2)C(=O)[C@H]1CC(=O)Nc1ccc(Br)cc1 | -4.33% |
| COc1cc(-c2nnc(NC(=O)CS(=O)(=O)c3ccc(Cl)cc3)o2)cc(OC)c1OC | 3.37% |
| O=C(O)c1cc([N+](=O)[O-])c(Nc2cccc3ccccc23)c([N+](=O)[O-])c1 | 1% |
| O=C1CCC(=O)N1CCC(=O)N(C(=O)NC1CCCCC1)C1CCCCC1 | -0.58% |
| Cc1cccc(S(=O)(=O)N(C)C[C@H]2OCc3cnnn3CCCC(=O)N([C@@H](C)CO)C[C@H]2C)c1 | 2.93% |
| O=C(COC(=O)/C=C/c1ccc(Cl)cc1)NC1CCS(=O)(=O)C1 (stereo not given) | -1.97% |
| CC1CCN(c2ccc3c(c2)S(=O)(=O)c2cc(C(=O)O)ccc2C3=O)CC1 | -11.1% |
| CC[C@]1(C(=O)OC)[C@H]2C(=O)N(Cc3ccccc3)C(=O)[C@H]2[C@H]2CN=C(SCc3ccc(C#N)cc3)N21 | 61.8% (active) |

| SMILES | inhibition |
| --- | --- |
| CCn1cc(C(=O)N2CCN(Cc3ccc4c(c3)OCO4)CC2)c2cc(OC)c(OC)cc2c1=O | -0.487% |
| O=C(O)CCC(=O)N(Cc1ccccc1)Cc1ccccc1 | -12% |
| C[C@@H]1CN([C@H](C)CO)C(=O)CCCn2nncc2CO[C@@H]1CN(C)C(=O)OCc1ccccc1 | 3.33% |
| Cc1ccc(CS(=O)(=O)c2ncc(Cl)c(C(=O)Nc3nnc(C)s3)n2)cc1 | 85.8% (active) |
| COC(=O)[C@@]1(C)[C@H]2C(=O)N(Cc3ccccc3)C(=O)[C@H]2[C@H]2CN=C(SCC3CC3)N21 | -0.447% |
| COc1ccc(C(CNC(=O)c2ccc(OCc3cscn3)cc2)N2CCCC2)cc1 (stereo not given) | -12% |
| Cc1ccccc1C(=O)NC(=S)Nc1ccc(N2CCN(C(=O)c3ccccc3)CC2)cc1 | 43.1% (active) |
| Cc1cc(C)nc(-n2nc(C)cc2NC(=O)c2ccc(F)cc2F)n1 | -4.13% |
| CCOC(=O)c1cc(-c2sc(NC(=O)c3ccccc3)nc2C)n(-c2ccc(Br)cc2)n1 | -16.6% |
| Cc1ccc(S(=O)(=O)/N=C2\C=C(NS(=O)(=O)c3ccc(C)cc3)C(=O)c3ccccc32)cc1 | -0.482% |
| COc1ccc(-c2nc(-c3ccccc3)no2)c(OC)c1 | 67.3% (active) |
| Cc1ccc(-c2nnn(CC(=O)N(CCO)C(C(=O)NC(C)(C)C)c3ccncc3)n2)cc1 (stereo not given) | -24.9% |
| CC(OC(=O)c1ccc(Cl)cc1O)C(=O)NCCC1=CCCCC1 (stereo not given) | -1.59% |
| CCOc1ccc(N/C=C/C(=O)c2cc(OC)c(OC)c(OC)c2)cc1 | -9.23% |
| COc1ccc(C(=O)Nc2cc(C)c(NC(=O)c3ccccc3OC)cn2)cc1 | 40.6% (active) |
| O=C(Nc1ccc2c(c1)[C@@H]1C[C@@H](CC(=O)N3CCCCC3)O[C@@H](CO)[C@@H]1O2)NC1CCCCC1 | 1.38% |
| O=C(CC(CC(=O)c1ccccc1)c1ccco1)c1ccccc1 | -17.7% |
| COc1ccccc1C(=O)NC(=S)Nc1ccc(N2CCOCC2)cc1 | 2.08% |
| CC1C(=O)N(Cc2cn(Cc3ccco3)nn2)CCS(=O)(=O)N1Cc1ccc(-c2cccc(CO)c2)cc1 (stereo not given) | 4.76% |
| C[C@@H]1CN([C@@H](C)CO)C(=O)CCCn2nncc2CO[C@@H]1CN(C)S(=O)(=O)c1ccc(-c2ccccc2)cc1 | -1.13% |
| c1ccc(CNCc2ccc(CNCc3ccccc3)cc2)cc1 | -5.41% |
| CC(OC(=O)c1cccc(S(=O)(=O)N2CCOCC2)c1)C(=O)NCC1CCCCC1 (stereo not given) | -1.25% |
| Cc1ccc(-c2ccc(CN3C(C(C)C)C(=O)N(Cc4cn(CCC5OCCCO5)nn4)CCS3(=O)=O)cc2)cc1 (stereo not given) | 3.16% |
| CCOc1cc2ccccc2cc1C(=O)Nc1ccccn1 | -13.7% |
| CCOc1ccc(NC(=O)c2cc(C)nc3ccccc23)cc1 | -0.28% |
| CC(=O)N1c2ccc(S(=O)(=O)N3CCC(C(=O)N4CCN(c5ccccc5)CC4)CC3)cc2CC1C (stereo not given) | 4.09% |
| CCCCN1C[C@H](c2ccc(Br)cc2)[C@@H](CC(=O)Nc2ccc(Br)cc2)C1=O | 1.53% |
